Bioassay records: PubChem BioAssay, National Center for Advancing Translational Sciences (NCATS)
The sample as a whole holds a higher share of hits than the screen did.
Pf Dd2 growth: qHTS Primary assay for Inhibitors of Plasmodium falciparum Dd2 growth in vitro; P. falciparum Dd2 growth, SYBR Green, 72 h; Potency, µM (top dose mostly 28.9 µM), usual class: inhibitors; 4.3% of 120,000 active; AID 1347417, 2020; active = well fitted inhibition curve with a large enough effect; also: nearly all actives have a fitted effect of over 65% in size
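Readout: SYBR Green fluorescence, 485 nm excitation, 535 nm emission, after ~16 h lysis at 37C. Before that, Dd2-infected red cells (2.5% hematocrit) grew 72 h with compound, 29 uM top final concentration.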
Hits are given with their value; [ ] = remark or other dose.

What do the screens show for `CO[C@H]1[C@H](NC(=O)Cc2cccnc2)c2ccccc2C12CCNCC2`?
Pf Dd2 growth: inactive

How did Cc1ccc2c(c1)nc1n2[C@@H](CNC2CCN(C)CC2)COC1 do in these assays?
Pf Dd2 growth: inactive

What do the screens show for `O=S(=O)(c1ccccc1)c1nnn2c1nc(NC1CC1)c1ccccc12`?
Pf Dd2 growth: inactive

How did O=C(NC1C=CS(=O)(=O)C1)c1ccc2nc(-c3ccc(F)cc3)cn2c1 (stereo unspecified) do in these assays?
Pf Dd2 growth: inactive

How did COCCn1c(C)cnc1CCN do in these assays?
Pf Dd2 growth: inactive

Results for O=C(Nc1cccc(-n2cccn2)c1)C1CCCN1C(=O)CC1CC1 (stereo unspecified) ?
Pf Dd2 growth: inactive

Results for CCC(NC(=O)Cn1nc(C)n(CCc2ccccc2)c1=O)c1ncnn1C (stereo unspecified) ?
Pf Dd2 growth: inactive

What do the screens show for `COCCC1(N(C)C)CCN(C(=O)C2CC2)CC1`?
Pf Dd2 growth: inactive

How did COc1ccccc1OCCNC(=O)C1N(C(C)C)C(=O)C12CCCC2 (stereo unspecified) do in these assays?
Pf Dd2 growth: inactive

What do the screens show for `COc1cccc(CCC(=O)N2CCC3(CC2)N=C(c2ccccc2)NO3)c1`?
Pf Dd2 growth: 11µM

Results for COc1cccc(CN2CCCCC(N)C2)c1OCCn1ccnc1 (stereo unspecified) ?
Pf Dd2 growth: inactive

What do the screens show for `CCOc1ccccc1NC(=O)CSC1=Nc2ccccc2C2=NC(CC(=O)NC3CCCCC3)C(=O)N12` (stereo unspecified)?
Pf Dd2 growth: 11µM

What do the screens show for `NS(=O)(=O)c1ccc(F)c(C(=O)NCc2nc(C3CCCCC3)no2)c1`?
Pf Dd2 growth: inactive

Results for COc1ccccc1CCC(=O)NC1CCN(c2cc(C(F)(F)F)nc(C)n2)CC1 ?
Pf Dd2 growth: inactive

What do the screens show for `CN(C)C[C@@H]1CN(Cc2ccccn2)C[C@H]1NC(=O)c1c[nH]c2ccccc12`?
Pf Dd2 growth: inactive

What do the screens show for `CCOc1ccccc1NC(=O)CN(CCc1ccccc1)S(=O)(=O)c1ccc(C)cc1`?
Pf Dd2 growth: 11µM

What do the screens show for `O=C1NCN(Cc2ccc(Cl)cc2)C12CCN([S+](=O)([O-])c1ccccc1)CC2`?
Pf Dd2 growth: inactive

What do the screens show for `CCC1CCCCN1S(=O)(=O)c1ccc(C(=O)Nc2sc3c(c2C(=O)NC)CCC3)cc1` (stereo unspecified)?
Pf Dd2 growth: 13µM

What do the screens show for `COc1cccc(CN[C@@H]2CCC[C@@H](C(=O)N(C)Cc3cccnc3)CC(=O)N(C)C2)c1`?
Pf Dd2 growth: inactive

What do the screens show for `CN1CCN(CCCOc2ccccc2CN2CCc3nc[nH]c3C2)CC1`?
Pf Dd2 growth: inactive

How did COc1ccc(CNC(=O)N2CCC(c3noc(-c4ccccn4)n3)C2)cc1 (stereo unspecified) do in these assays?
Pf Dd2 growth: inactive[5.79 µM]

What do the screens show for `Cc1noc(-c2ccn3c(CNC(=O)c4ccoc4)nnc3c2)n1`?
Pf Dd2 growth: inactive

Results for CCN1c2cc(C(=O)Nc3cccc(OC(F)(F)F)c3)ccc2C(=O)N2CCCCCC21 (stereo unspecified) ?
Pf Dd2 growth: inactive

What do the screens show for `CCNC(=O)N1CCCC1c1noc(CCC(=O)N(C)CCOC)n1` (stereo unspecified)?
Pf Dd2 growth: inactive

How did O=C(O)c1ccc(-c2ncc3cnc(C4=CCOCC4)cn23)cc1 do in these assays?
Pf Dd2 growth: inactive

What do the screens show for `O=C1CCC2(CCCN(c3ncc(Cl)cc3F)C2)CN1Cc1cccnc1` (stereo unspecified)?
Pf Dd2 growth: inactive

Results for O=C(c1ccc(F)cc1)N1CC(Oc2cccc(-c3nc(-c4ccccc4)no3)c2)C1 ?
Pf Dd2 growth: inactive[5.79 µM]

How did OC[C@@H]1CNC[C@H]1C1CCN(Cc2cccc(F)c2)CC1 do in these assays?
Pf Dd2 growth: inactive

Results for CCCS(=O)(=O)Nc1ccc([C@H]2OCC(=O)N(CC(=O)N(C)C)[C@@H]2CO)cc1 ?
Pf Dd2 growth: inactive

What do the screens show for `CCCS(=O)(=O)NCCc1ncc(C)n1Cc1ccccc1`?
Pf Dd2 growth: inactive

How did CCn1ncc(CN2CCCC23CCN(c2cc(C)nc4ccccc24)CC3)c1C do in these assays?
Pf Dd2 growth: 2µM

Results for Cc1ccc(Sc2c(C)nn(C(=O)c3ccc(Br)cc3)c2C)cc1 ?
Pf Dd2 growth: inactive

How did CN(C)c1ccc(CN2CC[C@@H]3[C@H]2C(=O)NC[C@H](CCC(=O)Nc2ccccc2)N3C)cc1 do in these assays?
Pf Dd2 growth: inactive

Results for CC(C)c1ccc(NC(=O)c2cnn3c(C(F)F)cc(-c4ccccc4)nc23)cc1 ?
Pf Dd2 growth: 5.01µM

How did O=C(COc1ccc(F)cc1)N1CC(Oc2cccc(-c3nc(-c4ccccc4)no3)c2)C1 do in these assays?
Pf Dd2 growth: 2.2µM

What do the screens show for `Cc1c(Cl)cccc1NC(=O)CN(CCc1ccccc1)S(=O)(=O)c1ccccc1`?
Pf Dd2 growth: inactive

Results for Cc1cn2nnc(C(=O)NC3CCCCCC3)c2c(=O)[nH]1 ?
Pf Dd2 growth: inactive
